# Data published in ChEMBL document CHEMBL1157539, “Thousands of chemical starting points for antimalarial lead identification” (Nature, 2010).
# Test system: HepG2
# Assay: GSK_TCMDC: Percent inhibition of human HepG2 cell line. Test compounds present at 10uM.
# Assay type: functional
row,Compound,Inhibition [%]
1,CC(=O)Nc1nc(C(=O)Nc2cccc(-c3cccc(-c4nc5cc(F)ccc5[nH]4)c3)c2)cs1,39
2,Cc1ccc2c(c1)C1(CC(=O)N(CCc3scnc3C)C1=O)C(=O)N2Cc1ccccc1 (configuration not stated),0
3,Cn1cncc1C(=O)Nc1cccc(-c2ccc(-c3nc4cc(F)ccc4[nH]3)cc2)c1,0
4,CN(c1ncc(-c2cccc(CNCc3ccccc3O)c2)cn1)C1CCCCC1,12
5,Cc1cccc2nc(-c3ccc(-c4ccc(CNCc5ccc(CN)cc5)cc4)cc3)[nH]c12.O=C(O)C(F)(F)F,14
6,Cc1cc(Nc2ccc(C(C)(C)C)cc2)c2[nH]ncc2n1.Cl,31
7,O=C(Nc1ccc(-c2ccccc2)s1)N[C@H]1CCN(Cc2ccc(OCCCN3CCCCC3)cc2)C1,5
8,O=C(CCC1CCCC1)N(Cc1ccc(-c2ccc(CNCCc3ccccn3)cc2)cc1)CC1CCCCN1.O=C(O)C(F)(F)F (configuration not stated),32
9,CCN1CCC(N(Cc2ccc(-c3ccc(C(F)(F)F)cc3)cc2)C(=O)CCCCn2c(CCc3cccc(F)c3F)nc(=O)c3ccccc32)CC1,54
10,Cc1ccc(Nc2ccnc3ccc(C(F)(F)F)cc23)cc1O.O=C(O)C(F)(F)F,23
11,Cc1nc(C)c(-c2ccc(Cl)cc2Cl)c(O)c1Br,3
12,COc1cc(OC)c(NC(=O)C2c3ccccc3C(=O)N(CC(C)C)C2c2cccs2)cc1Cl (configuration not stated),9
13,O=C(Nc1ccc(Br)cc1)c1cc(Br)ccc1NS(=O)(=O)c1ccc(C(F)(F)F)cc1,53
14,COc1ccc(NC(=O)c2cn(-c3ccc(C(C)(C)C)cc3)nc2C)cc1N1CCN(C)CC1,33
15,N#Cc1ccc(N2CCN(Cc3cccc(-c4ccc(-c5nc6cc(C(F)(F)F)ccc6[nH]5)cc4)c3)CC2)nc1.O=C(O)C(F)(F)F,39
16,COc1ccccc1CN1CCC(CNC(=O)c2cc(-c3cccc(C(F)(F)F)c3)cs2)C1.O=C(O)C(F)(F)F (configuration not stated),25
17,COc1ccc(Nc2nc(N/N=C/c3ccc(O)cc3)nc(Nc3ccc([N+](=O)[O-])cc3)n2)cc1,0
18,Cc1nc2ccccc2c(=O)n1/N=C/c1ccccc1[N+](=O)[O-],0
19,COC(=O)c1ccc2nc(-c3ccc(C(=O)NCc4ccc(Cl)c(Cl)c4)cc3)[nH]c2c1,1
20,CC(C)COc1ccc(Cl)cc1Cc1ccc(-c2nc3ccc(F)cc3[nH]2)o1,35
21,CC(=O)c1ccccc1OCCSc1nnc(Cc2cccs2)n1C1CCCCC1,19
22,CCc1nc2nc(C)cc(Nc3ccc4c(c3)OCCO4)n2n1,8
23,Cl.O=C(NCCCCN1CCC(c2ccc3c(c2O)CCCC3)CC1)c1ccc(NC(=O)c2ccc(Cl)cc2)cc1,99
24,O=C(/C=C/c1ccc(Cl)c(Cl)c1)NCCCCCN1CCC(C(=O)Nc2ccc(Cl)cc2)CC1,42
25,CCc1c[nH]c2c(N3CCCC3=O)cc(C(=O)N[C@@H](Cc3ccccc3)[C@H](O)CNC(C)(C)c3cccc(OC)c3)cc12,0
26,COc1ccc(-c2ccc(NC(=O)c3ccc(C#N)cc3)cc2)cc1CN1CCN(C)CC1.O=C(O)C(F)(F)F,21
27,COc1cc(CN/C(=N/c2ccc(-c3ccccc3)cc2)Nc2ccc(C#N)cc2O)cc(OC)c1,0
